# The supplement of paper PMC13380429
# Unmarked numbers belong to inactive results.
# Test system: Vero E6 infected with SARS-CoV-2
# Test: inhibition of SARS-CoV-2 cytopathic effect; higher = more antiviral protection, active = above 15
# Details: 48 h
SMILES,inhibition of SARS-CoV-2 cytopathic effect (1 nM) [%],inhibition of SARS-CoV-2 cytopathic effect (8.33 nM) [%],inhibition of SARS-CoV-2 cytopathic effect (100 nM) [%],inhibition of SARS-CoV-2 cytopathic effect (833.33 nM) [%],inhibition of SARS-CoV-2 cytopathic effect (10000 nM)
CCc1ccc(/C=C/C(=O)Nc2ccc(C(C)=O)cc2)o1 [heclin],-2.06,-1.28,-7.85,-6.86,-5.66%
CCn1nc(C2CCN(C(=O)CCO)CC2)nc1-c1cnc(N)c(-c2nnc(C(C)(C)C)o2)n1,-2.84,1.6,1.87,-2.41,-1.94%
COc1ccc2c(c1)C(C(=O)N(Cc1ccc(N(C)C)cc1)c1ccc(C(C)C)cc1)CCC2 (stereo not given),-2.02,0.34,3.26,1.87,-3.29%
O=C1CCCC(=O)C1C(=O)c1ccc(C(F)(F)F)cc1[N+](=O)[O-] [nitisinone],0.39,0.93,-0.21,0.01,-1.34%
Cc1nnc(NS(=O)(=O)c2ccc(N)cc2)s1 [sulfamethizole],3.32,0.33,0.51,1.2,3.18%
CCS(=O)(=O)CCn1c([N+](=O)[O-])cnc1C [tinidazole],-3.22,-2.91,1.02,4.13,-0.87%
Cc1c(CN2CCN(C(=O)[C@H](C)O)CC2)sc2c(N3CCOCC3)nc(-c3cnc(N)nc3)nc12,-0.71,0.05,0.57,-5.06,-12.7%
CC(C)[C@H](CO)Nc1nc(Nc2ccc(C(=O)O)c(Cl)c2)c2ncn(C(C)C)c2n1 [purvalanol-B],11.3,5.29,0.04,4.65,-1.55%
CN1[C@@H]2CC[C@H]1C[C@@H](OC(=O)N1Cc3ccccc3NC1=O)C2,-1.09,-0.87,1.69,1.84,-0.21%
COc1ccc(CCN(C)CCCN2CCc3cc(OC)c(OC)cc3CC2=O)cc1OC [zatebradine],0.14,1.94,1.29,0.25,-2.07%
Cc1cc(NC(=O)Nc2ccc(F)c(F)c2)n(-c2ccccc2)n1,-0.5,-1.46,0.29,-0.03,0.43%
C/C(O)=C(\C#N)C(=O)Nc1cc(Br)ccc1Br,0.38,0.96,-1.74,2.02,1.5%
CCCc1cc(C)[nH]c(=O)c1CNC(=O)c1cc(-c2ccc(N3CCN(C(C)C)CC3)nc2)cc2c1cnn2C(C)C,-1.83,1,-2.55,-0.64,42.3% (active)
CCOC(=O)c1ccc(N)cc1 [benzocaine],-3.23,-2.13,-1.89,-4.68,-1.78%
CCN(CC)CC(=O)Nc1c(C)cccc1C [lidocaine],0.85,1.24,0.45,1.31,-0.93%
CC(=O)[C@@]12O[C@](C)(c3ccccc3)O[C@@H]1C[C@H]1[C@@H]3CCC4=CC(=O)CC[C@]4(C)[C@H]3CC[C@@]12C [algestone-acetophenide],0.43,0.88,1.95,2.43,2.91%
Cc1nnsc1C(=O)Nc1ccc(-n2nc(C(F)(F)F)cc2C(F)(F)F)cc1,-4.22,2.91,0.56,-0.23,-10.5%
COc1ccc(S(=O)(=O)Nc2cc(Cl)cc(Cl)c2OC)cc1N1CCNCC1,-1.83,1.03,1.96,5.17,-2.32%
CN[C@H](C(=O)N[C@H](C(=O)N(C)[C@H](/C=C(\C)C(=O)O)C(C)C)C(C)(C)C)C(C)(C)c1ccccc1 [taltobulin],-0.53,-1.55,-0.97,-1.63,-1.03%
Nc1cccc2c1C(=O)N(C1CCC(=O)NC1=O)C2=O (stereo not given) [pomalidomide],1.4,-0.68,2.15,0.83,2.41%
CC(=O)O[C@H]1C(=O)[C@@]2(C)[C@H]([C@H](OC(=O)c3ccccc3)[C@]3(O)C[C@H](OC(=O)[C@H](O)[C@@H](NC(=O)c4ccccc4)c4ccccc4)C(C)=C1C3(C)C)[C@]1(OC(C)=O)CO[C@@H]1C[C@@H]2O [paclitaxel],-2.42,-0.27,-2.39,-4.55,-2.64%
O=C(O)c1ccccc1 [benzoic-acid],0.45,-0.31,-1.57,-0.13,-0.09%
COC(=O)Nc1nc2cc(C(=O)c3ccccc3)ccc2[nH]1 [mebendazole],-1.33,0.93,-0.07,0.95,0.89%
O=S(=O)(NCC1CC1)c1ccc(Nc2nccc(N3CCCc4cc(O)ccc43)n2)cc1 [pyrintegrin],2.46,5.45,4.41,14.1,36% (active)
C[N+]1([O-])[C@@H]2C[C@@H](OC(=O)[C@H](CO)c3ccccc3)C[C@H]1[C@@H]1O[C@@H]12 (stereo not given in full) [scopolamine-N-oxide],7.18,4.58,3.81,13.6,3.51%
Cc1cccc(OCC(O)CNC(C)(C)C)c1C (stereo not given) [xibenolol],-3.23,-1.82,-0.78,-1.76,-5.66%
